Experimental data taken from PubChem BioAssay (NCATS).
“And” between values parts separate entries of the source, which are not always exact repeats. Identical values can stand only once. Values without a mark were called inactive. Results filed as inconclusive are left out. A call without a number means that no potency is given here. The source made the active and inactive calls. Unless noted, the call rests on the fitted dose curve; in most records, active means well fitted curve in the direction sought with a large enough effect; inconclusive means small, poorly fitted or top-dose-only effect, or another doubt; inactive means no such curve, though single readings can be large; an effect the other way counts as inactive or inconclusive.

Columns and labels:
[1] = target: Ferritin light chain (Equus caballus) (UniProt P02791); assay: qHTS Validation Assay for Identification of Novel General Anesthetics (AID 2323)
How it was run: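 Competitive displacement of profluorescent 1-aminoanthracene (1-AMA, 50% saturated solution in PBS) from 10 uM horse-spleen apoferritin. Compounds incubated 10 min at room temperature; fluorescence read at 380 nm excitation/535 nm emission, normalized to free 1-AMA and complex, fitted with four-parameter Hill equation.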

[2] = target: RecQ-like DNA helicase BLM (Homo sapiens) (UniProt P54132); assay: qHTS Validation Assay for Inhibitors of Bloom's syndrome helicase (BLM) (AID 2364)
How it was run: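 Forked 20-bp duplex substrate (200 nM, TAMRA/BHQ-2) plus 2 mM ATP added after 15 min compound preincubation with 50 nM enzyme, pH 8.0, poly(dI-dC) 2.5 ug/ml. Strand separation followed by fluorescence (525/598 nm) over 2 h, normalized to enzyme-free and DMSO controls.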

[3] = target: Cytochrome P450 3A4 (Homo sapiens) (UniProt P08684); assay: qHTS for inhibitors of CYP3A4 against the NCATS DSHEA and TCM libraries (AID 1919971);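 further: inhibition lowers luminescence from luciferin made by CYP3A4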
How it was run: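 Light output from converted D-luciferin reports remaining CYP activity. Compounds preincubate with enzyme and substrate for 15 min; NADPH regeneration (1x final) runs the reaction for 30-45 min.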

[4] = target: Cytochrome P450 1A2 (Homo sapiens) (UniProt P05177); assay: qHTS for inhibitors of CYPIA2 against the NCATS DSHEA and TCM libraries (AID 1919976);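 further: light from luciferin formed by CYP1A2 from a pro-luciferin substrate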
How it was run: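 In this quantitative HTS, inhibition of recombinant human CYP1A2 was measured as loss of luciferin-derived luminescence. Turnover ran 30-45 min at RT after NADPH regeneration solution was added.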

[5] = tested on: AS120; assay: qHTS profiling for inhibitors of Plasmodium falciparum proliferation (AID 504749); further: nearly all actives have a fitted effect of over 60% in size; details: P. falciparum in erythrocytes, SYBR Green DNA, 72 h; series mostly up to 28.7 µM
How it was run: (§1)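 Three-day growth assay of blood-stage parasites in erythrocytes (0.3% parasitemia, 2.5% hematocrit) at 37 C, 5% CO2, quantified by SYBR Green DNA staining after overnight detergent lysis.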

[6] = tested on: ATS189; assay: as above; details: P. falciparum in erythrocytes, SYBR Green DNA, 72 h; series mostly up to 28.7 µM
How it was run: as §1

[7] = tested on: CP191; assay: as above; details: P. falciparum in erythrocytes, SYBR Green DNA, 72 h; series mostly up to 28.7 µM
How it was run: as §1

[8] = tested on: CP194; assay: as above; details: P. falciparum in erythrocytes, SYBR Green DNA, 72 h; series mostly up to 28.7 µM
How it was run: as §1

[9] = tested on: CP203; assay: as above; details: P. falciparum in erythrocytes, SYBR Green DNA, 72 h; series mostly up to 28.7 µM
How it was run: as §1

[10] = tested on: CP247; assay: as above; details: P. falciparum in erythrocytes, SYBR Green DNA, 72 h; series mostly up to 28.7 µM
How it was run: as §1

[11] = tested on: CP291; assay: as above; details: P. falciparum in erythrocytes, SYBR Green DNA, 72 h; series mostly up to 28.7 µM
How it was run: as §1

[12] = tested on: DFO2036; assay: as above; details: P. falciparum in erythrocytes, SYBR Green DNA, 72 h; series mostly up to 28.7 µM
How it was run: as §1

[13] = tested on: TAB113; assay: as above; details: P. falciparum in erythrocytes, SYBR Green DNA, 72 h; series mostly up to 28.7 µM
How it was run: as §1

[14] = tested on: W2; assay: as above; details: P. falciparum in erythrocytes, SYBR Green DNA, 72 h; series mostly up to 28.7 µM
How it was run: as §1

[15] = target: Peroxisome proliferator-activated receptor alpha (Homo sapiens) (UniProt Q07869); assay: qHTS assay for small molecule agonists of the peroxisome proliferator-activated receptor alpha (PPARalpha) signaling pathway (AID 651778); details: PathHunter PPARalpha complementation, chemiluminescence, 6 h; active compounds read high
How it was run: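 Chemiluminescence from complemented enzyme reported PPARalpha activation in cells after 6 hr of compound treatment at 37 C. The detection reagent was incubated for 60 min at room temperature, and compounds were scored as agonists.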

[16] = qHTS assay for small molecule agonists of the antioxidant response element (ARE) signaling pathway measured by Nrf2-dependant transcriptional activity - cell viability counter screen (AID 720653; active means well fitted curve in the direction sought with a large enough effect in the repeat runs; an effect the other way counts as inactive or inconclusive); details: ARE-bla HepG2 viability, CellTiter-Glo ATP luminescence, 16 h; max response: active compounds read low
How it was run: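 Cytotoxicity counter screen: intracellular ATP quantified by CellTiter-Glo luminescence in the same ARE-bla HepG2 plates, after 16 h compound exposure and a 2 h beta-lactamase substrate step.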

[17] = qHTS assay for cell viability of HEK293 cells (AID 743288); details: ATP luminescence (CellTiter-Glo), 18 h; max response: active compounds read low; further: nearly all actives have a fitted effect of over 50% in size
How it was run: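 Parental HEK293 cells were seeded at 2,000 cells/well, rested at least 5 h at 37 C, then exposed to compounds in DMSO for 18 h at 37 C. Viability was read as ATP-dependent luciferase luminescence after 30 min at room temperature.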

[18] = qHTS assay for cell viability of the p53RE-bla HCT-116 cell line (AID 743292); further: nearly all actives have a fitted effect of over 55% in size
How it was run: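 HCT-116 p53RE-bla cells seeded 4,000/well; 5 h at 37 C; compound (DMSO) added; 16 h at 37 C; CellTiter-Glo added, 30 min RT; luminescence read.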

[19] = qHTS for differential inhibitors of proliferation of Plasmodium falciparum line 7G8 (AID 1815);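 further: parasite growth measured after three days of incubation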; further: potency means the concentration at half of the fitted maximal effect
[20] = target: Phospholipid hydroperoxide glutathione peroxidase GPX4 (Homo sapiens) (UniProt P36969); assay: Primary qHTS Assay for Inhibitors of Recombinant Selenoprotein Glutathione Peroxidase 4 (GPX4) (AID 1845192); details: outcome: dose series up to 50 µM unless noted; further: nearly all actives have a fitted effect of over 65% in size
How it was run: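 NADPH consumption, followed by fluorescence at 340/450 nm between 0 and 15 min, reports GPX4 activity via coupled glutathione reductase (100 nM). Enzyme 200 nM was pre-exposed to compound 30 min; 0.5 mM cumene hydroperoxide and 1 mM GSH served as substrates.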

Chain of Peroxisome proliferator-activated receptor alpha (Homo sapiens) (Q07869 whole entry, looked up): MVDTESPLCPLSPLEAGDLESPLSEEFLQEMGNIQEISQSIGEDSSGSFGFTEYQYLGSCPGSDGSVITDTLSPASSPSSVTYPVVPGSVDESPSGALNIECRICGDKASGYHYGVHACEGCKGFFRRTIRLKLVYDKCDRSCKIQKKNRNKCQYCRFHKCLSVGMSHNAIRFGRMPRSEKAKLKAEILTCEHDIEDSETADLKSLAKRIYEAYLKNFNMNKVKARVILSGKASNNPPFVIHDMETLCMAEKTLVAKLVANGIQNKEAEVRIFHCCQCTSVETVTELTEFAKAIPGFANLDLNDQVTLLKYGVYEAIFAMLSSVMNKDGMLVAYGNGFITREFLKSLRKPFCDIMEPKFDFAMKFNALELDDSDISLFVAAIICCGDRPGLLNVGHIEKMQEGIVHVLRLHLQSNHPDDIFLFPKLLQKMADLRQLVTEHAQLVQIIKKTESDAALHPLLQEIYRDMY
Chain of Phospholipid hydroperoxide glutathione peroxidase GPX4 (Homo sapiens) (P36969 whole entry, looked up): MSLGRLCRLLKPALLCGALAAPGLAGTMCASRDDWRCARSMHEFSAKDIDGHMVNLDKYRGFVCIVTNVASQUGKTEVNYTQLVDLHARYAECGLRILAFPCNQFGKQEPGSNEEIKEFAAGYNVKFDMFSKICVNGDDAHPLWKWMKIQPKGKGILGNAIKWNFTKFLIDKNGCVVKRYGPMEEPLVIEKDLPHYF
Chain of Ferritin light chain (Equus caballus) (P02791 2-175 limits assumed): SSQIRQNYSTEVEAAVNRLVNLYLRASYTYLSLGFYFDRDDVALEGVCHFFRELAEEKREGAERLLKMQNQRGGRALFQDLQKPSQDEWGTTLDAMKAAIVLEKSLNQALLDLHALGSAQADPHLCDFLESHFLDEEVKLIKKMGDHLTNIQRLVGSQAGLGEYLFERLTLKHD
Chain of RecQ-like DNA helicase BLM (Homo sapiens) (P54132 whole entry, looked up): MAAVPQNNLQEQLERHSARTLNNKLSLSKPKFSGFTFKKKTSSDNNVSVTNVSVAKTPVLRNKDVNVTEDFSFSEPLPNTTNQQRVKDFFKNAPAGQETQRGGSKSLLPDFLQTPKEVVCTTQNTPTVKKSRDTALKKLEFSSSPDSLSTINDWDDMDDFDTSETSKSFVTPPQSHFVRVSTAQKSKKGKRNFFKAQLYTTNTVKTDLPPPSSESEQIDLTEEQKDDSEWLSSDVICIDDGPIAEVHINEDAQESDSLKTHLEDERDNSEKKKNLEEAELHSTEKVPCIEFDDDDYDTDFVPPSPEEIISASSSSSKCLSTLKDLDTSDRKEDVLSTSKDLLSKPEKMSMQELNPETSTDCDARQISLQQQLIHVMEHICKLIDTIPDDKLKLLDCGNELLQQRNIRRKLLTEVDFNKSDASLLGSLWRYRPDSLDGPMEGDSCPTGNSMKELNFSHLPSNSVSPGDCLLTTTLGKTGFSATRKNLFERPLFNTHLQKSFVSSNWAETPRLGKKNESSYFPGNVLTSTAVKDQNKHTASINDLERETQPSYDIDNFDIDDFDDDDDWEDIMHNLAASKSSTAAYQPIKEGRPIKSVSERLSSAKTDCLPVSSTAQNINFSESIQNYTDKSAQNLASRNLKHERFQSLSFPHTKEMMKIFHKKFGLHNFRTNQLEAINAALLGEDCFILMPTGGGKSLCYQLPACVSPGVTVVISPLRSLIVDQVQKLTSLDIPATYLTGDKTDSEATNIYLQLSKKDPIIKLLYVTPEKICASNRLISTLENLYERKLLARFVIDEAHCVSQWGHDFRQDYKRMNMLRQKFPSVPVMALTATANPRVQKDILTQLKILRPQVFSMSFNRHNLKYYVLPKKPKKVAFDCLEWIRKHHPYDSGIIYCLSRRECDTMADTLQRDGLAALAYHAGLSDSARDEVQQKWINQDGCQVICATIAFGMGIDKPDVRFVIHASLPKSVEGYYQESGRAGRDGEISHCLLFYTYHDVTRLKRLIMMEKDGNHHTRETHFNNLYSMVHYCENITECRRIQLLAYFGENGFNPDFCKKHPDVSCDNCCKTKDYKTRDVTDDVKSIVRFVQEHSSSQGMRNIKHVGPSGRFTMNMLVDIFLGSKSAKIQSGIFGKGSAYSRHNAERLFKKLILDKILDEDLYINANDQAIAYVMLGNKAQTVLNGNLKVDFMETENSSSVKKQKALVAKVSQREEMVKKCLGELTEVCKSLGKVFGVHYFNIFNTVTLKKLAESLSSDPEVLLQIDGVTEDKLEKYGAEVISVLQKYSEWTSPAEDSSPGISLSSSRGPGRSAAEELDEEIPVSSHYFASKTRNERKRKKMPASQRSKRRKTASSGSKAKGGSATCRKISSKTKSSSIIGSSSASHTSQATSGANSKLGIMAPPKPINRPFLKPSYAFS
Chain of Cytochrome P450 1A2 (Homo sapiens) (P05177 whole entry, looked up): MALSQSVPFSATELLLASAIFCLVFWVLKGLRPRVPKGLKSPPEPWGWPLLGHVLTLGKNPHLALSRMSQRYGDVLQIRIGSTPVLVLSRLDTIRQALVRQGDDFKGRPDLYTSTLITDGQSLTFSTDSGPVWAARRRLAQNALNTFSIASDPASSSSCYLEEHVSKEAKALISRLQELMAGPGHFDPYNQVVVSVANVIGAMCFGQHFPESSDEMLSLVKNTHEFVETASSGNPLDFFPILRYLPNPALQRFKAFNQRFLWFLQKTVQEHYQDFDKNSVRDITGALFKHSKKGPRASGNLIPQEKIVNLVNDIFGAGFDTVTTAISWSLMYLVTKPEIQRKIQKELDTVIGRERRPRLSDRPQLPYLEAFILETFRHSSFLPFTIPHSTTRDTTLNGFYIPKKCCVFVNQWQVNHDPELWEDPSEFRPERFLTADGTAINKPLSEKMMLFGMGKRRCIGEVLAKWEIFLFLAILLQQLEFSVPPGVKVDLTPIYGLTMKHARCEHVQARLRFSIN
Chain of Cytochrome P450 3A4 (Homo sapiens) (P08684 whole entry, looked up): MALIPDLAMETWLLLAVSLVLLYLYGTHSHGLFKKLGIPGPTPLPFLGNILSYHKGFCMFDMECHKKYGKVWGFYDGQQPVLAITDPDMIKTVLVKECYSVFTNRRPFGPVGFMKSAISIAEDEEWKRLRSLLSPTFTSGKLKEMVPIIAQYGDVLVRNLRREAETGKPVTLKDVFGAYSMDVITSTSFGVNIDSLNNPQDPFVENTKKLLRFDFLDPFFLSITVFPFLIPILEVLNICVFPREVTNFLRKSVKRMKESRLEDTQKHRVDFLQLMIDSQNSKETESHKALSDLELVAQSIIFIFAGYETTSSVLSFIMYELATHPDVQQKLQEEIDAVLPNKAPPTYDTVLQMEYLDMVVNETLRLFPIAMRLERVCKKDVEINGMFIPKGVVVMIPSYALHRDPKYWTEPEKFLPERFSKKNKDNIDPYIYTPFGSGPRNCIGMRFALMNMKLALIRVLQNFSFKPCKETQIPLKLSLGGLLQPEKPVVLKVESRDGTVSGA

In the case of `NCCNS(=O)(=O)c1cccc2cnccc12`, the outcome [1] is reported as “inactive” and the Potency [2] is reported as “inactive”.

With `CC/C=C\C/C=C\C/C=C\C/C=C\C/C=C\CCCCCC(=O)O` the outcome [3] was “inactive” and the outcome [4] was “inactive”.

With `C[C@@H](C(=O)O)c1ccc(-c2ccccc2)c(F)c1` the Potency [5] was “inactive”, the Potency [6] was “inactive” and the Potency [7] was “inactive”. For the same compound, the Potency [8] was “inactive”, the Potency [9] was “inactive” and the Potency [10] was “inactive”. For the same compound, the Potency [11] was “inactive”, the Potency [12] was “inactive” and the Potency [13] was “inactive”. The Potency [14] was “inactive”.

In the case of `CC(C)=CCC/C(C)=C/CC/C(C)=C/CO`, the max response [15] is reported as 2.41%, the max response [16] is reported as -6.95% and the max response [17] is reported as -6.29%. The Potency [18] was “inactive”.

With `C[N+](C)(C)CCC(=O)c1cccc2ccccc12` the Potency [19] was “inactive”.

For `CNC(=O)[C@H]1O[C@@H](n2cnc3c(NCc4cccc(I)c4)nc(Cl)nc32)[C@H](O)[C@@H]1O`, the Potency [20] was “inactive”.

For `COc1ccc2c(c1)c(CC(=O)N1CCOCC1)c(C)n2C(=O)c1ccc(Cl)cc1`, the Potency [19] was 10 µM (active).

For `N[C@H](Cc1ccccc1)C(=O)O`, the Potency [20] was “inactive”.

In the case of `CC(=O)[C@H]1[C@H](C#N)C[C@H]2[C@@H]3CC=C4C[C@@H](O)CC[C@]4(C)[C@H]3CC[C@@]21C`, the max response [15] is reported as -0.257% and 0.0087%, the max response [16] is reported as -9.55% and -3.25% and the max response [17] is reported as -20.6% and -13.5%. For the same compound, the Potency [18] was “inactive”.
